The structures appear in SMILES notation. In all, about 69,000 compounds went through this assay and about 8,600 (12%) showed an effect of 50% or more. The list comes from a sample in which strong results are over-represented; it also holds similar structures and randomly drawn compounds.

For this test, the system named is Plasmodium berghei. Briefly: Screen against P. berghei liver stage (PbLuc), transformed with Luciferase, at 10uM. The class given is functional, HepG2. The conditions noted are these: tested at 10 uM.
For `O=C(C1CCCN(Cc2ccccc2)C1)N1CCc2sccc2C1` (centres undefined), the INHIBITION was 48.8%.

Take `Cn1ccc(C(=O)N2CCC(Cc3cnc4[nH]ccc4c3)C2)n1` (centres undefined): the INHIBITION is -77.5%.

Consider `Cn1ncc2c1NC(=O)CC2c1cccs1` (centres undefined), for which the INHIBITION is on record as -3.77%.

Regarding `CC(C)c1n[nH]c(C(=O)Nc2ccncc2)c1Br`, the INHIBITION worked out at 77.6%.

For `Cc1nc(CN(C)C2CCN(Cc3cnc(C)s3)C2)no1` (centres undefined), the INHIBITION is recorded as -29.8%.

On to `Cc1nnc2n1CCN(C(=O)c1cc(Cl)c(Br)[nH]1)C2`, for which the INHIBITION came out at -33.32%.

For `Cc1cc(CN(C)C(=O)C(c2ccccc2)N2CCSCC2)no1` (centres undefined), the INHIBITION is listed as 17.5%.

In the case of `Cc1ccc(CN2CC[C@H]3OCC[C@@H](C(=O)N4CCCCO4)[C@@H]3C2)o1`, the INHIBITION stood at 61.5%.

For the compound `O=S(=O)(C1CC1)N1CC[C@]2(C[C@@H](Oc3ccccn3)CO2)C1`, the INHIBITION is listed as 17.3%.

As for `CC(C)CCn1ccc(NC(=O)N2CCCC2C(C)(C)O)n1` (centres undefined), the INHIBITION came out at 29.9%.

As for `CCC(C)N(Cc1sccc1C)C(=O)c1cnc[nH]1` (centres undefined), the INHIBITION is given as 9.41%.

Regarding `O=C(Cc1ccn[nH]1)Nc1cncc(Br)c1O`, the INHIBITION is given as 22.6%.

In the case of `CC(C)(C)OC(=O)N1CCCN1C(=O)c1cccc2cc[nH]c12`, the INHIBITION was 56.5%.

As to `Cc1cnn(CCNCC(O)c2ccc(C(F)(F)F)cc2)c1` (centres undefined), the INHIBITION was 23.3%.

For `CC(C)CCN(C)Cc1nc2c(cnn2C)c(=O)[nH]1`, the INHIBITION stood at -21.05%.

In the case of `COc1cccc(CC2CCCN2CCCC#N)c1` (centres undefined), the INHIBITION is 34.1%.

For the compound `CCOC(=O)C1(Cc2cccc(Cl)c2)CCCN(Cc2ncc[nH]2)C1` (centres undefined), the INHIBITION is recorded as 46.7%.

Turning to `CCCNC(=O)c1cnc(N(C)C)nc1COC`, the INHIBITION is given as -10.3%.

`Cc1ccc(OCc2occc2C(=O)N2CCOC(C(=O)O)C2)cc1` (centres undefined): the INHIBITION was -0.71%.

Turning to `CC(=O)N1CCC(c2ccnc(Nc3cncnc3)n2)CC1`, the INHIBITION was -2.11%.

In the case of `CCC(=O)N1CCCC1c1nc(N(C)C)ncc1-c1ccc(Cl)cc1` (centres undefined), the INHIBITION came out at 50.8%.

Turning to `Cc1nn(C)c2cn(C(C)C(=O)NCc3ccc(F)cc3)nc12` (centres undefined), the INHIBITION was 19.3%.

On to `CN(C)c1nc(N2CCCC2)nc2c1CCN(C(=O)c1ccco1)CC2`, for which the INHIBITION stood at 28.2%.

As for `CN(C)c1cccc(CNCc2ccc(N3CCOCC3)cc2)c1`, the INHIBITION came out at 34.1%.

With `COCCN(C)C[C@@H]1CCC[C@@H]2CN(c3ncccn3)C[C@@H]21`, the INHIBITION came out at 26%.

Turning to `CC(C)COC[C@H]1CC[C@H]2[C@H](CCN2C(=O)c2ccncc2F)O1`, the INHIBITION is 53%.

Consider `COc1cccc2c3c(c(=O)n(C)c12)CCC(C)(C)O3`, for which the INHIBITION worked out at 12.3%.

On to `Cc1nccn1-c1ccc(C(C)NCc2cccn2C)cc1` (centres undefined), for which the INHIBITION is listed as 53.4%.

For the compound `COc1cc(C)cc(C(C(=O)O)N(C)CCN2CCCC2)c1OC` (centres undefined), the INHIBITION is listed as 28%.

Consider `Cn1cc(CN2CCCC23CCN(C(=O)c2ccsc2)CC3)cn1`, for which the INHIBITION was -16.1%.

With `O=C(CCO)N1CC[C@@H]2CN(C(=O)c3ccco3)CCO[C@@H]2C1`, the INHIBITION is recorded as 80%.

Regarding `Cc1cc(C(=O)N2CC(O)CO2)c2ccc(C)c(C)c2n1` (centres undefined), the INHIBITION is listed as 15%.

In the case of `O=C1[C@H]2CN(Cc3ccco3)C[C@H]2CN1c1ccsc1`, the INHIBITION was 31.1%.

`O=C(O)CN1CCCC2(CCN2Cc2cccc(F)c2)C1` (centres undefined): the INHIBITION was found to be 44.8%.

As to `Cc1noc(C)c1-c1nc(C2CCCN(C(=O)C(C)C)C2)ccc1CO` (centres undefined), the INHIBITION stood at 48.1%.

Consider `Cc1nc(CN2CCCC(N(C)CCOCC(F)(F)F)C2)no1` (centres undefined), for which the INHIBITION was determined as -13.5%.

As to `Cc1cnn(CCC(=O)N(CC2CN(C)CCO2)c2nccs2)c1` (centres undefined), the INHIBITION was -31.6%.

As for `CC(C)CCC(=O)NC(C)c1nnc2n1CCCCC2` (centres undefined), the INHIBITION is reported as 53.8%.

`CN(CC1CCN(c2ccccc2)C1)c1ccc(Cn2ccnc2)cn1` (centres undefined): the INHIBITION was 74.9%.

Consider `Cc1nc(CN2CCc3c(nc(C4CC4)n3C)C2)nc2ccccc12`, for which the INHIBITION stood at 74.1%.

Consider `CCSc1ncc(Cl)c(C(=O)NC(CCSC)C(=O)O)n1` (centres undefined), for which the INHIBITION turned out to be 15.9%.

Consider `CCc1nc(C2CCCN2Cc2cnc(C)cn2)no1` (centres undefined), for which the INHIBITION is reported as -4.94%.

Take `COc1cc(C)ccc1S(=O)(=O)N[C@H]1CN(C(C)=O)C[C@@H]1C1CC1`: the INHIBITION is listed as 55.2%.

With `Cc1noc(Cl)c1CC(=O)N1CCC(Nc2cccnn2)CC1`, the INHIBITION was found to be 18.04%.

With `O=C1Nc2ccccc2/C1=C1\CCCN1`, the INHIBITION is recorded as 43.4%.

With `COc1ccc2cnn(CC(=O)NC3CCCC3)c(=O)c2c1OC`, the INHIBITION is given as 40.5%.

With `O=C(CC1CC1)N1CCC2(CC(=O)N(c3cccc(F)c3)C2)C1` (centres undefined), the INHIBITION worked out at -40.5%.

Turning to `N#Cc1cccnc1OC1CCN(C(=O)c2cc(C3CC3)on2)CC1`, the INHIBITION came to 34.3%.

Turning to `CCCc1cc(NCCCC2CCOC2)n2nccc2n1` (centres undefined), the INHIBITION is listed as -7.65%.

With `CN(C)CCN1C(=O)CCC12CCCN(C(=O)C1CC=CC1)CC2` (centres undefined), the INHIBITION was -38.1%.

Take `NCC1[C@H]2CN(Cc3cccc(Cl)c3)C[C@@H]12` (some centres undefined): the INHIBITION is recorded as 13.7%.

For `Cc1cccc(CN2CCc3c(CNC(=O)CC#N)nn(C)c3C2)n1`, the INHIBITION was 44.2%.

As to `CCN(c1ccc(C(=O)N2CCCC(C)C2)cc1)S(=O)(=O)CC` (centres undefined), the INHIBITION was determined as 10.1%.

Regarding `CCc1noc(CN(C)CC(c2cccs2)N2CCOCC2)n1` (centres undefined), the INHIBITION came out at 60.5%.

Consider `COCC(=O)N1CC[C@]2(O)CCN(C(=O)CCc3ccsc3)C[C@@H]2C1`, for which the INHIBITION is 26.9%.

With `CSC1(CNC(=O)N(C)Cc2sccc2C)CCOCC1`, the INHIBITION turned out to be 43.4%.

Consider `O=C(NC1CC2(CCN(CCO)CC2)c2ccccc21)c1ccno1` (centres undefined), for which the INHIBITION turned out to be 49.7%.

`CNC(=O)c1cccc(Nc2cnn(C)c2)c1`: the INHIBITION was 23.6%.

Take `O[C@H]1CN(Cc2cccc(C(F)(F)F)c2)CC[C@@]12CCCO2`: the INHIBITION is reported as 37.6%.
